Screening data as filed in PubChem.
aSyn UTR act – Activators via SNCA 5'UTR binding, MLPCN; 300,000 compounds, 7.1% hits; AID 1814; activity score, % (tested at 7.5 µM), hits read low; alpha-synuclein 5'UTR reporter, activators screen; in the data active = activity score below about -60%
* marks the source's active call; other numbers are inactive results. A selection follows.

SMILES	aSyn UTR act
C/C(=N\Nc1ccc(F)cc1F)c1ccc(Br)s1	-81*
O=C(c1ccc(Br)s1)N1CCc2ccccc2C1	-65*
Cc1occc1C(=O)N/N=C/c1c[nH]c2ccccc12	-135*
N#Cc1c(/N=C/c2cccs2)sc2c1CCC2	-88*
O=C(Nc1ccc2c(c1)CCC2)c1ccc(F)c(S(=O)(=O)N2CCOCC2)c1	-74*
CCOC(=O)C1CCN(c2ncnc3c2cnn3-c2ccc(Cl)cc2)CC1	65
O=C1c2ccccc2-c2nc3ccccc3nc21	-182*
Cc1ccc(NC(=O)c2ccc([N+](=O)[O-])o2)c(C)c1	-74*
CN1N=C2c3ccccc3CCC2C1c1ccc(C(F)(F)F)cc1 (stereo not drawn)	-72*
COc1ccccc1NS(=O)(=O)c1cccc(NC(=O)c2cc3ccccc3oc2=O)c1	-114*
CC1=CC(c2ccccc2)=Nc2ccc(C)cc2N1	-151*
CCCCCOC(=O)c1[nH]c2c(c1C)C(=O)C(C(=O)OC)C(C)C2 (stereo not drawn)	-73*
O=C(Nc1ccc(Nc2ccccc2)cc1)c1ccccc1F	-174*
O=C(NCCc1cccs1)c1cccs1	-147*
CSc1cccc(NC(=O)c2[nH]c(C)c(C(C)=O)c2C)c1	-139*
O=C(NNC(=O)c1ccccc1O)c1ccc(Cl)cc1	-81*
Cc1ccccc1C(=O)Nc1ccc(Cl)cn1	-114*
Cc1occc1C(=O)Nc1nnc(-c2cccs2)s1	-351*
COc1ccc(/C=C/c2ccncc2)cc1	-96*
